Data: PubChem BioAssay AID1159580 (chemical genetic matrix, 2015)
About 2,000 (36%) of roughly 5,500 compounds were called active. Inconclusive results (about 18%) are left out. No stated cut-off is given here; in the data, active means normalized growth mostly below about 0.91 (no sharp cut-off); inconclusive means no clear call, values can overlap the other calls; inactive means mostly above about 0.92. This is one part of the list.

Assay: chemical genetic growth profiling, strain panel (AID 1159580);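 further: tested at 20 µM; growth read once vehicle control cultures reached saturation at 30 °C; 1 = growth at the plate median or of vehicle wells; lower values mean less growth of the strain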
Conditions: S. cerevisiae deletion strains, growth OD

Measured: normalized growth

COc1cc2occ(-c3ccccc3)c(=O)c2c(OC)c1C
inactive: locus YAL013W, strain DEP1, active compounds read low 0.947 | locus YAL021C, strain ccr4, active compounds read low 0.996 | locus YAL026C, strain drs2, active compounds read low 0.96 | locus YAL030W, strain snc1, active compounds read low 0.967 | locus YBL061C, strain skt5, active compounds read low 0.985 | locus YBR009C, strain hhf1, active compounds read low 0.978 | locus YBR021W, strain FUR4, active compounds read low 0.923 | locus YBR023C, strain chs3, active compounds read low 0.966 | locus YBR171W, strain sec66, active compounds read low 0.965 | locus YBR229C, strain ROT2, active compounds read low 0.959 | locus YBR231C, strain swc5, active compounds read low 0.966 | locus YBR279W, strain paf1, active compounds read low 0.992 | locus YCL011C, strain gbp2, active compounds read low 0.973 | locus YCL016C, strain dcc1, active compounds read low 0.968 | locus YCL029C, strain bik1, active compounds read low 0.933 | locus YCL061C, strain MRC1, active compounds read low 0.973 | locus YCL069W, strain vba3, active compounds read low 0.975 | locus YCR088W, strain abp1, active compounds read low 0.972 | locus YDL005C, strain med2, active compounds read low 1.02 | locus YDL035C, strain GPR1, active compounds read low 0.915 | locus YDL040C, strain nat1, active compounds read low 0.973 | locus YDL074C, strain BRE1, active compounds read low 0.817 | locus YDL101C, strain DUN1, active compounds read low 0.953 | locus YDL134C, strain PPH21, active compounds read low 0.963 | locus YDL185W, strain tfp1, active compounds read low 0.945 | locus YDR001C, strain nth1, active compounds read low 0.967 | locus YDR069C, strain doa4, active compounds read low 0.995 | locus YDR101C, strain arx1, active compounds read low 0.934 | locus YDR150W, strain NUM1, active compounds read low 0.963 | locus YDR159W, strain sac3, active compounds read low 0.98 | locus YDR162C, strain NBP2, active compounds read low 0.875 | locus YDR195W, strain ref2 1.1 | locus YDR297W, strain sur2, active compounds read low 0.974 | locus YDR334W, strain swr1, active compounds read low 0.968 | locus YDR335W, strain msn5, active compounds read low 0.991 | locus YDR388W, active compounds read low 0.935 | locus YEL003W, strain gim4, active compounds read low 0.978 | locus YEL037C, strain rad23, active compounds read low 0.977 | locus YEL061C, strain CIN8 (second series), active compounds read low 0.978 | locus YEL061C, strain CIN8, active compounds read low 0.968 | locus YER015W, strain faa2, active compounds read low 0.981 | locus YER016W, strain bim1, active compounds read low 0.97 | locus YER110C, active compounds read low 0.938 | locus YER111C, strain swi4, active compounds read low 1 | locus YER155C, strain BEM2 (second series), active compounds read low 0.886 | locus YER155C, strain BEM2, active compounds read low 0.961 | locus YFR010W, strain ubp6, active compounds read low 0.991 | locus YGL078C, strain dbp3, active compounds read low 0.975 | locus YGL167C, strain pmr1, active compounds read low 0.965 | locus YGL173C, strain kem1, active compounds read low 0.983 | locus YGL227W, strain vid30, active compounds read low 0.989 | locus YGL240W, strain doc1, active compounds read low 0.944 | locus YGL248W, strain PDE1, active compounds read low 0.961 | locus YGL253W, strain hxk2, active compounds read low 0.971 | locus YGR078C, strain PAC10, active compounds read low 0.932 | locus YGR135W, strain pre9, active compounds read low 0.918 | locus YGR229C, strain SMI1, active compounds read low 0.813 | locus YHR013C, strain ard1, active compounds read low 0.976 | locus YHR027C, strain rpn1, active compounds read low 0.989 | locus YHR030C, strain SLT2, active compounds read low 0.948 | locus YHR094C, strain hxt1, active compounds read low 0.956 | locus YHR129C, strain ARP1, active compounds read low 0.949 | locus YHR142W, strain chs7, active compounds read low 0.917 | locus YIL066C, strain RNR3, active compounds read low 0.874 | locus YIL073C, strain SPO22, active compounds read low 0.818 | locus YIL125W, strain kgd1, active compounds read low 0.955 | locus YIR030C, strain dcg1, active compounds read low 0.937 | locus YJL092W, strain hpr5, active compounds read low 0.977 | locus YJL095W, strain BCK1 (second series), active compounds read low 0.975 | locus YJL095W, strain BCK1, active compounds read low 0.847 | locus YJL115W, strain asf1, active compounds read low 0.998 | locus YJL129C, strain trk1, active compounds read low 0.891 | locus YJL134W, strain LCB3, active compounds read low 0.965 | locus YJL154C, strain vps35, active compounds read low 0.99 | locus YJL164C, strain tpk1, active compounds read low 0.937 | locus YJL166W, strain qcr8, active compounds read low 0.975 | locus YJL168C, strain set2, active compounds read low 0.946 | locus YJL187C, strain SWE1 (second series), active compounds read low 0.934 | locus YJL187C, strain SWE1, active compounds read low 0.976
active: locus YDL192W, strain arf1, active compounds read low 0.903 | locus YDR137W, strain rgp1, active compounds read low 0.765 | locus YDR318W, strain mcm21, active compounds read low 0.891 | locus YDR392W, strain spt3, active compounds read low 0.707 | locus YDR502C, strain sam2, active compounds read low 0.919 | locus YER167W, strain BCK2, active compounds read low 0.881 | locus YGL086W, strain mad1, active compounds read low 0.901 | locus YGR252W, strain gcn5, active compounds read low 0.707 | locus YHR079C, strain IRE1 (second series), active compounds read low 0.911 | locus YHR200W, strain rpn10, active compounds read low 0.905
